Results filed as inconclusive are left out. The source made the active and inactive calls. Unless noted, calls come from the whole dose curve; as a rule, active = well fitted curve in the direction sought with a large enough effect; inconclusive = small, poorly fitted or top-dose-only effect, or another doubt; inactive = no such curve, though single readings can be large; an effect the other way counts as inactive or inconclusive.
Key:
[1] = biological target: Rap guanine nucleotide exchange factor 3 (Homo sapiens) (UniProt O95398); assay: Confirmatory qHTS for antagonist of cAMP-regulated guanine nucleotide exchange factor 3 (EPAC1) (AID 1645880); note: nearly all actives have a fitted effect of over 55% in size; note: potency is the fitted concentration of half-maximal effect
Sequence of Rap guanine nucleotide exchange factor 3 (Homo sapiens) (O95398 whole entry, looked up): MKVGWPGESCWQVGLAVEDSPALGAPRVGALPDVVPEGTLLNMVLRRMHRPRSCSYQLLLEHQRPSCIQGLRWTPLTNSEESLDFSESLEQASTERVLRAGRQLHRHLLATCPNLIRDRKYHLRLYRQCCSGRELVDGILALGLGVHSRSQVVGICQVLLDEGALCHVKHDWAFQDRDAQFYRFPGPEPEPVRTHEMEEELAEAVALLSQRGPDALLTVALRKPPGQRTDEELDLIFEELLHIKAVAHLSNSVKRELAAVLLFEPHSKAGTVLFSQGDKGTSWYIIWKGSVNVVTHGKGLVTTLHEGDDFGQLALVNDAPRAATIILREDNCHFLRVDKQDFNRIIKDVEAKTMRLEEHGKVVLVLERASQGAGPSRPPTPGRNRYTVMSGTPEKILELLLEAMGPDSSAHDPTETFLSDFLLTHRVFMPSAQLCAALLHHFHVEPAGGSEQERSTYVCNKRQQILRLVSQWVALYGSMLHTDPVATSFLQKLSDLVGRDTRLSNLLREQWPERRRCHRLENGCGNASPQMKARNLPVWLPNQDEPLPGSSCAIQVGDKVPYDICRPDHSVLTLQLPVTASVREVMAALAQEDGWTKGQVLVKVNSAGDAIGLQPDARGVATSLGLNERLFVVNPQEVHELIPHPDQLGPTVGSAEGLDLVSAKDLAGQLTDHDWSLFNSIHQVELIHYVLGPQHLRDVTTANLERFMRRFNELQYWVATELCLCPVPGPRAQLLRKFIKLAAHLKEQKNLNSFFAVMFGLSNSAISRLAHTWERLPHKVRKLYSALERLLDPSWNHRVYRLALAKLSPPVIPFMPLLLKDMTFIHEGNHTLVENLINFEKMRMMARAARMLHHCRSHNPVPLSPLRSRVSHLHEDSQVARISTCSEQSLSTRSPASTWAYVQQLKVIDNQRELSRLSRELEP
Procedure, shortened: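 Released BODIPY-GDP fluoresces less than Rap1-bound BODIPY-GDP; the signal is followed at 480/540 nm at 5-min intervals over 30 min, after 5 min at room temperature. Reactions contain 100 nM EPAC1, 250 nM RAP1B-BODIPY-GDP and 50 uM GDP; results are normalized to ATA and DMSO.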

[2] = biological target: Rap guanine nucleotide exchange factor 3 (Homo sapiens) (UniProt O95398); assay: Confirmatory qHTS for agonist of cAMP-regulated guanine nucleotide exchange factor 3 (EPAC1) (AID 1645881); note: nearly all actives have a fitted effect of over 75% in size; note: potency is the fitted concentration of half-maximal effect;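 for activation: EPAC1 catalysed release of BODIPY-GDP from Rap1B seen as fluorescence loss; 100% = effect of cAMP agonist control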
[3] = biological target: Rap guanine nucleotide exchange factor 4 (Homo sapiens) (UniProt Q8WZA2); assay: Confirmatory qHTS for agonist of cAMP-regulated guanine nucleotide exchange factor 4 (EPAC2) (AID 1645884);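 note: nucleotide exchange releases bodipy-GDP from Rap1 and this lowers its fluorescence; nearly all actives have a fitted effect of over 65% in size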; note: potency is the fitted concentration of half-maximal effect; for activation: % is set by controls: 0 for no effect and ±100 for the full control effect
Sequence of Rap guanine nucleotide exchange factor 4 (Homo sapiens) (Q8WZA2 whole entry, looked up): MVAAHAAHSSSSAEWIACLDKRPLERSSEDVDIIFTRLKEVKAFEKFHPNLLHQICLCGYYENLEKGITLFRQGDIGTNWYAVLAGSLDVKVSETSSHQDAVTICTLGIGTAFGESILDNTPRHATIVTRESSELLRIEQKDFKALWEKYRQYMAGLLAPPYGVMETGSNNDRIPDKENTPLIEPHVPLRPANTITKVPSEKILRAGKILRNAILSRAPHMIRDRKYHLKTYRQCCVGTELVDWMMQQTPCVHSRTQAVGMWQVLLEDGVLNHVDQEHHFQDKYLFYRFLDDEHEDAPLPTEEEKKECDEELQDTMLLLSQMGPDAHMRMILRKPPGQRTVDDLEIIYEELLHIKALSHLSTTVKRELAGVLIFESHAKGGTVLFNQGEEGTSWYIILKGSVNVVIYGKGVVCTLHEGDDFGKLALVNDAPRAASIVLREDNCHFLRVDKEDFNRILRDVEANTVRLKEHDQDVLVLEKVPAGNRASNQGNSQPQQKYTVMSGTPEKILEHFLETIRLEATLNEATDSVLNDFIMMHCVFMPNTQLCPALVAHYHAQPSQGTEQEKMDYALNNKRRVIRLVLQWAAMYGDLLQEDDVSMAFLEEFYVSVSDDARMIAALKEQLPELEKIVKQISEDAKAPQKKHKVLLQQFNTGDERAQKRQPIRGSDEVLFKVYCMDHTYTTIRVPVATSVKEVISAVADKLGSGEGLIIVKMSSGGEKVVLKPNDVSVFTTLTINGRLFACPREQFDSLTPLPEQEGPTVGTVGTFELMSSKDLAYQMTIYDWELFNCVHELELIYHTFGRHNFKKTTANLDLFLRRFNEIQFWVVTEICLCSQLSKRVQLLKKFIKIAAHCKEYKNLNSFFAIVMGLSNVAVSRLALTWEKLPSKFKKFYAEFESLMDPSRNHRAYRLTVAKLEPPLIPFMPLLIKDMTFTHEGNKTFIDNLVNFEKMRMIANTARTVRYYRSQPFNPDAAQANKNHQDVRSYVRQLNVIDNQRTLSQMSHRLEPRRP

[4] = biological target: Rap guanine nucleotide exchange factor 4 (Homo sapiens) (UniProt Q8WZA2); assay: Confirmatory qHTS for antagonist of cAMP-regulated guanine nucleotide exchange factor 4 (EPAC2) (AID 1645885); note: nearly all actives have a fitted effect of over 25% in size; note: potency is the fitted concentration of half-maximal effect; for activity change, negative = inhibition: % is set by controls: 0 for no effect and ±100 for the full control effect
[5] = biological target: Rap guanine nucleotide exchange factor 3 (Homo sapiens) (UniProt O95398); assay: Counterscreen qHTS for antagonist of cAMP-regulated guanine nucleotide exchange factor 3 (EPAC1) (AID 1645888); note: % of control where 0% means no effect
Procedure, shortened: (§1)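 Rap1B–BODIPY-GDP (250 nM) with 50 uM GDP; compounds pin-transferred to 9.74 nM–152 uM final (activator) or from 7.32 nM upwards (inhibitor). Fluorescence Ex/Em 480/540 nm read at 5 and 30 min, then after adding cAMP or buffer, at room temperature.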

[6] = biological target: Rap guanine nucleotide exchange factor 3 (Homo sapiens) (UniProt O95398); assay: Counterscreen qHTS for agonist of cAMP-regulated guanine nucleotide exchange factor 3 (EPAC1) (AID 1645889); note: nearly all actives have a fitted effect of over 40% in size; note: potency is the fitted concentration of half-maximal effect; for activation: % of control where 0% means no effect
Procedure, shortened: as §1

[7] = biological target: Lysosomal acid glucosylceramidase (Homo sapiens) (UniProt P04062); assay: Glucocerebrosidase-p2 (AID 348; in the data active = potency below about 10 µM; note: potency is the fitted concentration of half-maximal effect); settings: purified GBA, blue fluorogenic substrate, 40 min
Sequence of Lysosomal acid glucosylceramidase (Homo sapiens) (P04062 whole entry, looked up): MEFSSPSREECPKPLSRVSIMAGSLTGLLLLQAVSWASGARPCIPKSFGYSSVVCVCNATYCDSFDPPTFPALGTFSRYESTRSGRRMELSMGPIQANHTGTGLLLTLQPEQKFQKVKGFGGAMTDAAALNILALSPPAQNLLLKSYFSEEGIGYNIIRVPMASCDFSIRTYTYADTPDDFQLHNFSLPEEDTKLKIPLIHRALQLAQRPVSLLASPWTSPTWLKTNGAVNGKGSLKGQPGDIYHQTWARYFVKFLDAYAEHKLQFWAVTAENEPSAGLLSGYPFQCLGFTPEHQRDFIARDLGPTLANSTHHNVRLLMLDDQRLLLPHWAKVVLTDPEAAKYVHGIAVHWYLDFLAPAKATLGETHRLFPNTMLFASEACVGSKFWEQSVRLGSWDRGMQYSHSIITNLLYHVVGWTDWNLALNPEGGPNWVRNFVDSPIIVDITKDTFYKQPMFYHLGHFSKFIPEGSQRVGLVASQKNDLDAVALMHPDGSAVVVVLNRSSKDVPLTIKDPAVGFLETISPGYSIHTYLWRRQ
Procedure, shortened: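 Normal human glucocerebrosidase (0.2 nM) with blue fluorogenic substrate (80 uM final) in citrate/phosphate pH 5.9 with 10mM sodium taurocholate, 0.01% tween-20; 40 min RT, NaOH/glycine stop; fluorescence Ex 365/Em 440; AC50 from a titration from 0.6 nM upwards.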

[8] = AP1 Signaling Pathway (AID 357; active = well fitted curve in either direction with a large enough effect, not every such curve was filed as active;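 note: ME-180 reporter cells stimulated with EGF at its EC50 level; % is set by controls: 0 for no effect and ±100 for the full control effect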)
Procedure, shortened: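 First, ME-180 AP-1-bla cells were cultured overnight at 37 °C in low-serum Opti-MEM. Next, titrated compounds with EC50 EGF were incubated 5 hours. Finally, CCF4 was added for 2.5 hours and the 460/530 nm ratio recorded.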

[9] = biological target: Cytochrome P450 1A2 (Homo sapiens) (UniProt P05177); assay: p450-cyp1a2 (AID 410; calls by dose curve;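 note: -100% = full effect of reference inhibitor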)
Sequence of Cytochrome P450 1A2 (Homo sapiens) (P05177 whole entry, looked up): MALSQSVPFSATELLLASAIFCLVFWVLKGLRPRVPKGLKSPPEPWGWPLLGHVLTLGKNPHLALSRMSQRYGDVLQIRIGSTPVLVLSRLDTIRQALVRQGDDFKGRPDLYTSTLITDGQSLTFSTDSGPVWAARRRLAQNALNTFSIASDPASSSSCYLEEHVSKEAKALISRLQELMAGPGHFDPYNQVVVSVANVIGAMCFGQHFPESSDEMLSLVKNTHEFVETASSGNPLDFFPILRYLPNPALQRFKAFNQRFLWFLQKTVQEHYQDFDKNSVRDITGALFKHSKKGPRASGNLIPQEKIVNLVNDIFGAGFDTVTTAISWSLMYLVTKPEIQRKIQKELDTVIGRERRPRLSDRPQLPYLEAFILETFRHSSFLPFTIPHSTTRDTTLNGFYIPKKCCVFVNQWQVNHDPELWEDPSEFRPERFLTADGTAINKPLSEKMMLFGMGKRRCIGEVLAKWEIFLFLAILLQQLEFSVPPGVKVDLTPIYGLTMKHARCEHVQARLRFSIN
Procedure, shortened: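 O-Demethylation of luciferin 6' methyl ether by human CYP1A2 is monitored as luciferase luminescence. Substrate sits at Km (100uM); enzyme is 20nM. Values are scaled to 57 uM furafylline as maximal inhibition.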

[10] = biological target: Glucocorticoid receptor (Homo sapiens) (UniProt P04150); assay: GR-GFP Redistribution (AID 450;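 active = compounds whose dose series gives a full or clear partial fitted curve of increased nuclear translocation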; note: potency is the fitted concentration of half-maximal effect); settings: U2OS GR-GFP nuclear translocation, laser cytometry, 2 h
Sequence of Glucocorticoid receptor (Homo sapiens) (P04150 whole entry, looked up, the tested form may be a part): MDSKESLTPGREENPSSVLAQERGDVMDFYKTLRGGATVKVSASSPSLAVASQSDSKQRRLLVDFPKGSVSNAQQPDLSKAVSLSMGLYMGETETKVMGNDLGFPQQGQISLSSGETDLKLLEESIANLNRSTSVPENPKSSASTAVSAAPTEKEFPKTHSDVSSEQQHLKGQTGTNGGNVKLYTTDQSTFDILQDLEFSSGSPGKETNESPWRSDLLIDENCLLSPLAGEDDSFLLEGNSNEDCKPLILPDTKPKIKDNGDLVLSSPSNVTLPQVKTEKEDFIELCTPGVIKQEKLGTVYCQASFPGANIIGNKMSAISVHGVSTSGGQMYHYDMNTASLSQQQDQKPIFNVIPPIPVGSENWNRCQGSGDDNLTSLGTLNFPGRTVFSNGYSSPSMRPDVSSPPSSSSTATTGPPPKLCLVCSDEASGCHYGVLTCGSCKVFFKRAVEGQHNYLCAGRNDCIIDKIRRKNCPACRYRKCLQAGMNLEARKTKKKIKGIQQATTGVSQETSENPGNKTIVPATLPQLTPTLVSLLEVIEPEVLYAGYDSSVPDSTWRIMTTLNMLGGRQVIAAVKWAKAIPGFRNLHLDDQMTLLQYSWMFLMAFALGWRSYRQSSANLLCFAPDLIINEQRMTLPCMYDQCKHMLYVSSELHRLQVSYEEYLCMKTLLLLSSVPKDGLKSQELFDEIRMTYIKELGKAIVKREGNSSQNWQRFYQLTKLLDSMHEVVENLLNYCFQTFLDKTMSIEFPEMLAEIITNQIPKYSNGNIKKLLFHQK

[11] = biological target: Glucocorticoid receptor (Homo sapiens) (UniProt P04150); assay: GR-EFC Redistribution (AID 451; calls by dose curve; note: potency is the fitted concentration of half-maximal effect); settings: CHO-K1 GR-EFC translocation, beta-gal luminescence, 2 h
Procedure, shortened: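 CHO-K1 cells expressing nuclear EA and GR-ED fragments of b-gal; compounds titrated up to 46 uM final, 2 h at 37 C. GR nuclear translocation read as complemented b-gal luminescence after 1 h RT detection.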

[12] = biological target: 3',5'-cyclic-AMP phosphodiesterase 4B (Homo sapiens) (UniProt Q07343); assay: qHTS Assay for Inhibitors of PDE-IV (AID 607; active = well fitted activation curve with a large enough effect in the main read-out, with a control signal flat, not every such curve was filed as active; note: % of control where 0% means no effect)
Sequence of 3',5'-cyclic-AMP phosphodiesterase 4B (Homo sapiens) (Q07343 whole entry, looked up): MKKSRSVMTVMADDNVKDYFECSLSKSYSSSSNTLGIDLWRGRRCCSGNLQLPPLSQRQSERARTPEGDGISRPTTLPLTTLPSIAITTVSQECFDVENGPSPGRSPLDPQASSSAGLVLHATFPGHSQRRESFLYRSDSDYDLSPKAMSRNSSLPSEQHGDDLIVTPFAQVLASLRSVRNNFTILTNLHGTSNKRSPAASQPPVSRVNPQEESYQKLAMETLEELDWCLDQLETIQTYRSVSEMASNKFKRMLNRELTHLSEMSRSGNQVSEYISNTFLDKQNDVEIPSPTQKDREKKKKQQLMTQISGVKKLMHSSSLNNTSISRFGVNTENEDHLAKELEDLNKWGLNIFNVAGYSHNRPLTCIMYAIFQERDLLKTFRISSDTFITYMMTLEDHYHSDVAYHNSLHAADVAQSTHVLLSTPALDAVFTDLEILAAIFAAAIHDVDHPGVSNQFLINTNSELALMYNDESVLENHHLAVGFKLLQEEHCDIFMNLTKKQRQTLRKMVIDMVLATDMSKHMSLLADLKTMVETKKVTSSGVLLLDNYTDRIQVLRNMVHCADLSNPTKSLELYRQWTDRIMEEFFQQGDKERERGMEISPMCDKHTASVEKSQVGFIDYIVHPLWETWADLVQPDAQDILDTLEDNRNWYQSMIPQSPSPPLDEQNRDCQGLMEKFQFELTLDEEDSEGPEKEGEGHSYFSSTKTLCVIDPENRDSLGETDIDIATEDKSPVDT
Procedure, shortened: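 Live HEK293 cells with a modified cyclic nucleotide-gated (CNG) channel report intracellular cAMP via membrane-potential dye fluorescence (ex 535/em 590 nm). Endogenous PDE-IV was targeted. Compounds were tested at up to 22.9 uM final; RO 20-1724 100 uM served as control.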

[13] = biological target: Cytochrome P450 2C9 (Homo sapiens) (UniProt P11712); assay: qHTS Assay for Inhibitors and Substrates of Cytochrome P450 2C9 (AID 883); note: potency is the fitted concentration of half-maximal effect; nearly all actives have a fitted effect of over 60% in size
Sequence of Cytochrome P450 2C9 (Homo sapiens) (P11712 whole entry, looked up): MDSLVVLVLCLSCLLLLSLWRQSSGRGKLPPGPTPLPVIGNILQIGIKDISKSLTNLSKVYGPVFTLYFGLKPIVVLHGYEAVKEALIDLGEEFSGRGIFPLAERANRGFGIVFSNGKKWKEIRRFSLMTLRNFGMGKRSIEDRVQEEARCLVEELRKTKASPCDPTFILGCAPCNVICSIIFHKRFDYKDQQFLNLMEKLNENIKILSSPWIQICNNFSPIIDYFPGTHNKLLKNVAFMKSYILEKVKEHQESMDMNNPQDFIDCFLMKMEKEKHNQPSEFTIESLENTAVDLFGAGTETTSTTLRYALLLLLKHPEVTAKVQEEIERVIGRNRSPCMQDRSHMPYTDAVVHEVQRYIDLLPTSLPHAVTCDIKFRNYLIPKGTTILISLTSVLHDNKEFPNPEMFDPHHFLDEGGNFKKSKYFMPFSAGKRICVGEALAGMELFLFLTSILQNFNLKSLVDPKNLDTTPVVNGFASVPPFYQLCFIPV
Procedure, shortened: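 Human CYP2C9 (10nM) with Luciferin-H at 100uM (its KM) in 25mM KPO4; compound preincubated 10 min at 37C, then NADPH regeneration for 60 min at 37C. Luciferin read by luminescence after detection reagent; normalized to 57uM sulphaphenazole as full inhibition.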

COc1ccc(N=Cc2c(O)n(Cc3ccccc3)c(=S)[nH]c2=O)c(OC)c1
active: Potency [2] 79.4 µM | Potency [3] 100 µM
inactive: Potency [1] | Potency [4] | outcome [5] | Potency [6]

COc1ccc(C(SCC(NC(=O)OCc2ccccc2)C(=O)O)c2ccc(OC)cc2)cc1 (centres undefined)
inactive: Potency [1] | Potency [2] | Potency [3] | Potency [4] | outcome [5]

CCCCn1c(NS(=O)(=O)c2ccc(C)cc2)c(C(=O)OCC)c2nc3ccccc3nc21
active: Potency [1] 75.7 µM | Potency [4] 23.9 µM
inactive: Potency [2] | Potency [3] | outcome [5]

Oc1c(Cl)cccc1Cc1cc(Cl)cc(Cl)c1O
active: Potency [1] 19 µM
inactive: Potency [2] | Potency [3] | Potency [4] | outcome [5] | Potency [6]

COc1cccc(-n2c(/C=C/c3ccc(O)c(O)c3)nc3ccccc3c2=O)c1
inactive: Potency [2] | activation [3] 9.04% [at 17.1 µM, percent relative to cAMP agonist control] | activity change, negative = inhibition [4] -22.6% [at 12.7 µM] | activity change, negative = inhibition [5] 2.65% [at 30.8 µM]
active: Potency [1] 31.6 µM

CCOC(=O)c1cc(CC)sc1/N=C/c1c(O)[nH]c(=S)[nH]c1=O
inactive: Potency [1] | Potency [4] | outcome [5]
active: Potency [2] 100 µM | Potency [3] 100 µM

COc1ccc(-n2c(O)c(/C=C3\C=Nc4ccc(Br)cc43)c(=O)[nH]c2=O)c(OC)c1
active: Potency [1] 37.9 µM
inactive: Potency [2] | Potency [3] | Potency [4] | outcome [5]

CCN1/C(=C/C=C/C2=[N+](CC)c3ccccc3C2(C)C)C(C)(C)c2ccccc21
inactive: Potency [1] | Potency [4] | outcome [5]
active: Potency [2] 56.2 µM | Potency [3] 100 µM | Potency [6] 10 µM

O=C1NC(=O)N(Cc2ccco2)C(=O)/C1=C/C=C/c1ccco1
inactive: Potency [1] | Potency [2] | activation [3] 0.0468% [at 17.1 µM, percent relative to cAMP agonist control] | activity change, negative = inhibition [4] 0.223% [at 12.7 µM] | activity change, negative = inhibition [5] -7.48% [at 30.8 µM] | activation [6] -8.64% [at 30.8 µM]

COCCCn1c(N)c(C(=O)NCCC(C)C)c2nc3ccccc3nc21
active: Potency [1] 56.2 µM
inactive: Potency [2] | activation [3] 8.34% [at 17.1 µM, percent relative to cAMP agonist control] | activity change, negative = inhibition [4] -14.1% [at 12.7 µM] | activity change, negative = inhibition [5] 2.52% [at 30.8 µM]

O=C(c1cc(Cl)cc(Cl)c1)N1Cc2ccccc2-n2nncc2C1
inactive: Potency [1] | Potency [2] | activation [3] -5.36% [at 17.1 µM, percent relative to cAMP agonist control] | activity change, negative = inhibition [4] -20.5% [at 12.7 µM] | activity change, negative = inhibition [5] 29.2% [at 30.8 µM] | activation [6] 5.77% [at 30.8 µM]

CN(C)CC(C(=O)Cc1ccccc1)c1ccccc1 (centres undefined)
inactive: Potency [1] | Potency [2] | Potency [3] | Potency [4] | outcome [5]

COC(=O)C1=C(c2ccc3ccccc3c2)C[C@@H]2CC[C@H]1N2C(=O)NC1CC1
inactive: Potency [1] | Potency [2] | Potency [3] | Potency [4] | outcome [5] | Potency [6]

CC(C)c1ccc(C(c2c(O)c3ccccc3oc2=O)c2c(O)c3ccccc3oc2=O)cc1
active: Potency [13] 3.16 µM | Potency [1] 15.1 µM
inactive: Potency [7] > 11.4 µM | outcome [8] | activity change, negative = inhibition [9] -18.8% [at 2.29 µM] | Potency [10] > 46 µM | Potency [11] > 9.22 µM | Potency [12] | Potency [2] | Potency [3] | Potency [4] | outcome [5] | Potency [6]
